Hit rate of the full screen: of about 340,000 compounds, about 2,100 (0.62%) were called active.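 The calls were made as follows: active = first-screen hits whose inhibition reached a set limit at any dose in the follow-up dose series; inconclusive = inhibition above the set first-screen limit but never retested; inactive = the rest.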 These entries were drawn from the full list. Entries with a potency or affinity are not part of this list.
target: Rac GTPase-activating protein 1 (Homo sapiens) (UniProt Q9H0H5); experiment: blockers of MgcRacGAP-driven Rac1 GTP hydrolysis – biochemical, ADP Hunter fluorescence, primary and confirmatory, confirmation (AID 624330); settings: MgcRacGAP-stimulated Rac1 GTP hydrolysis, at 30 µM, active compounds read high, GST-tagged Rac1 F28L mutant substrate;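 also: fluorescence reports GDP produced by GAP-driven GTP hydrolysis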
Sequence (Q9H0H5 whole entry, looked up): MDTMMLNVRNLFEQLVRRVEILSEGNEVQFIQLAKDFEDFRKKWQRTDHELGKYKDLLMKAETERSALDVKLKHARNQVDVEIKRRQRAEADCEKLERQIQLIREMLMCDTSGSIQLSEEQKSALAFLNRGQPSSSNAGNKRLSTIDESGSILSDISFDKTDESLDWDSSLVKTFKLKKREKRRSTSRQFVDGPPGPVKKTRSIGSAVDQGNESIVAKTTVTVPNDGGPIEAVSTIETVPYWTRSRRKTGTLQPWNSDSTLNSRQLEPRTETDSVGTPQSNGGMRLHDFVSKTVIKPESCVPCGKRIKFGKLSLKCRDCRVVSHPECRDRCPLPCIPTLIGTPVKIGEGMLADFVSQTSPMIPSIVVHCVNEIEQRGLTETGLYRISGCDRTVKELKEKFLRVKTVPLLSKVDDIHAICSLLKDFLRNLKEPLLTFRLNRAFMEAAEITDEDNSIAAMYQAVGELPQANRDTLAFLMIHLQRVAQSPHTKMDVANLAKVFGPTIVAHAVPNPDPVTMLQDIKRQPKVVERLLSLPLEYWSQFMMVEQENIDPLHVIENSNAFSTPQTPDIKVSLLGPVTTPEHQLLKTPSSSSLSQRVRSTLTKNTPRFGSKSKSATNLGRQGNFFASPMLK

inhibition, inactive:
O=C(NCc1cccnc1)C1CCN(S(=O)(=O)c2cccs2)CC1 8.85%
Cc1ccc(S(=O)(=O)Nc2ccc(N(C)S(=O)(=O)c3ccc(C)cc3)cc2)cc1 3.88%
CN(C)c1ccc(S(=O)(=O)c2ccc(Cl)cc2)cc1 -2.71%
Cc1ccc(NC(=O)COC(=O)C(NS(=O)(=O)c2ccc(Cl)cc2)C(C)O)cc1 (stereo unspecified) 4.48%
O=S(=O)(Nc1ccncc1)c1ccc(Cl)cc1 2.85%
CCN(c1ccc(NS(=O)(=O)c2cc(Cl)ccc2Cl)cc1)C(C)C 10.2%
CSc1ccc(S(=O)(=O)Nc2ccc(S(=O)(=O)Nc3ccc(C)cc3)cc2)cc1 8.03%
CC(=O)N(C)c1ccc(NS(=O)(=O)c2cc(Cl)ccc2Cl)cc1 11.1%
CC(=O)Nc1ccc(S(=O)(=O)N[C@@H](C)C(=O)OCc2ccc(Cl)cc2)cc1 3.47%
O=C(CCSc1ccc(Cl)cc1)NCc1ccccn1 14.8%
CC(=O)CC(=O)Nc1ccc(Cl)cn1 4.78%
CCOC(=O)N1CCC(N2CCN(S(=O)(=O)c3ccc([N+](=O)[O-])cc3)CC2)CC1 30.9%
COc1ccc2nc(NC(=O)CSc3cn[nH]n3)sc2c1 6.06%
Nc1ccccc1NC(=O)NC(=O)c1ccccc1 12.1%
COC(=O)Cn1cc(/C=N/NC(=O)COc2cccc3cccnc23)c2ccccc21 5.77%
Cc1cc(C(=O)Nc2sccc2C#N)c2ccccc2n1 12%
Cn1nnc(NC(=O)c2ccc(Br)o2)n1 11.1%
COCc1ccc(CN2CCC(N3CCC(C(=O)N4CCCC4)CC3)CC2)o1 1.64%
CN(CC(=O)Nc1ccc(F)cc1)C(=O)c1cccc(NS(=O)(=O)c2ccccc2)c1 5.16%
COCCCNC(=O)/C(C#N)=C/c1c(N2CCN(c3ccccc3)CC2)nc2c(C)cccn2c1=O 10.4%
COCCNC(=O)/C(C#N)=C/c1c(N2CCN(c3ccc(OC)cc3)CC2)nc2c(C)cccn2c1=O 31.4%
OCCNCc1c(OCc2ccc(Cl)cc2)ccc2ccccc12 8.81%
CCc1ccc(NC(=O)CCNC(=O)Cn2cnc3ccccc3c2=O)cc1 9.24%
COc1ccc(-n2c(C)cc(/C=C3\C(=N)N4N=C(CC(=O)N5CCOCC5)SC4=NC3=O)c2C)c(OC)c1 -2.43%
Cc1cc(-c2ccc3ccccc3c2)n2ncnc2n1 -7.09%
Cc1cc(-c2ccccc2)n2ncnc2n1 6.89%
COc1ccc(NC(=O)CCCc2ccccc2)c(OC)c1 6.75%
CNC(=O)CC1C(=O)N(Cc2ccccc2)C(=S)N1NC(=O)c1cccc(F)c1 (stereo unspecified) -0.78%
COCCn1c(CN2CCc3ccccc3C2)nc2c1c(=O)n(C)c(=O)n2C 7.99%
CCCc1nc2ccccc2n1CCOc1ccccc1 3.33%
N#C/C(=C/c1cccc(O)c1)C(=O)NCc1ccc(Cl)cc1 24.4%
COc1ccc(/C=C(\C#N)C(=O)NCc2cccnc2)cc1OC 0.52%
CCOc1ccc(/C=C(\C#N)C(=O)NCC2CCCO2)cc1OCC (stereo unspecified) -2.79%
CCOc1cc(/C=C(\C#N)C(=O)NCC2CCCO2)ccc1OCC(N)=O (stereo unspecified) 4.74%
CCOc1cc(/C=C(\C#N)C(=O)Nc2ccccn2)ccc1O 12.8%
COc1cc(/C=N/NC(=O)C(=O)NCc2cccnc2)ccc1O 25.4%
COc1ccc(/C=N/NC(=O)C(=O)NCc2cccnc2)cc1OC -5.14%
N#C/C(=C/c1ccc(O)cc1)C(=O)NCc1ccc(Cl)cc1 3.42%
O=C(NCc1ccco1)C1CC(c2cc(C(F)(F)F)cc(C(F)(F)F)c2)=NO1 (stereo unspecified) 6.53%
COc1cc2c(cc1NC(=O)CN(C)Cc1nc3ccccc3c(=O)[nH]1)oc1ccccc12 5.31%
O=C(Nc1ccc(Cl)cc1Cl)NC1CCN(S(=O)(=O)c2ccc(F)cc2)CC1 9.28%
Cc1ccc(-c2ccc(/C=N/NC(=O)Cc3nnc(N)s3)o2)cc1Cl 7.23%
COc1ccc(S(=O)(=O)N2CCOCC2)cc1NC(=O)c1cc(C)oc1C 6.98%
O=C(Cn1nc(-c2ccccc2)c2ccccc2c1=O)Nc1ccc(F)cc1 5.93%
CCn1c(=O)n(CC(=O)Nc2ccc(F)cc2)c(=O)c2ccccc21 12.4%
O=C(Cn1sc2ccccc2c1=O)Nc1ccc(Br)cc1 31.7%
O=C(Cn1sc2ccccc2c1=O)Nc1ccc(Cl)cc1 31.2%
O=c1c(-c2ccc(Br)cc2)[n+]([O-])c2ccccc2n1OCc1ccccc1 -0.43%
CSc1ccc(Cn2nnc(C(=O)Nc3ccc(C)c(C)c3)c2N)cc1 8.18%
Cn1c(SCC(=O)Nc2cccc(F)c2)nnc1-c1cc2ccccc2o1 7.89%
Nc1ccc(NC(=O)c2cccs2)cc1 24%
CC1=C(C(=O)NCCc2ccc(C)cc2)C2(CCC(C)CC2)OC1=O (stereo unspecified) 7.59%
O=C(NC1=C(Nc2ccc(Cl)cc2)C(=O)c2ccccc2C1=O)c1ccccc1 6.16%
O=C(Nc1ccccc1Cl)c1ccccc1 6.83%
C/C(=N\NC(=O)C(O)c1ccccc1)c1cccnc1 (stereo unspecified) 2.12%
O=C(N/N=C/c1ccc(N2CCOCC2)s1)c1ccccc1Cl 25.1%
O=C(N/N=C/c1ccc(N2CCOCC2)s1)c1ccc(NS(=O)(=O)c2cccs2)cc1 18.4%
O=C(NN=Cc1ccc(N2CCOCC2)s1)c1ccc([N+](=O)[O-])cc1 9.59%
COc1ccc(C(=O)N/N=C/c2sc(N3CCOCC3)nc2-c2ccccc2)cc1OC 7.1%
COc1ccc(C(=O)N/N=C/c2ccc(N3CCOCC3)o2)cc1OC 14.2%
Nc1ccc(C(=O)N/N=C/c2sc(N3CCOCC3)nc2-c2ccccc2)cc1 12%
